# Source: PubChem BioAssay (NCI)
# Compounds without any hit were thinned out: in the full panel of roughly 79,000, 15% have a hit. A number with no mark means an inactive call. The source made the active and inactive calls. Cut-off read from the data, not from the text of the source: active = growth inhibition above about 70%; inactive = the rest.
# What was measured:
# [1] = NCI Yeast Anticancer Drug Screen. Data for the rad52 strain (AID 147);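 note: 0% = growth of vehicle-treated control cultures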; conditions: S. cerevisiae rad52 mutant growth inhibition, stronger effect = higher value
# Method in brief: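 Here a repair-compromised yeast strain receives each compound; its growth is then quantified and normalised to vehicle-only controls.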
# [2] = NCI Yeast Anticancer Drug Screen. Data for the wt1 strain (AID 149);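 note: 0% = growth of vehicle-treated wt1 cultures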; conditions: S. cerevisiae wt1 strain (SPY 50644) growth inhibition, stronger effect = higher value
# Method in brief: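 Compounds are added to wt1 yeast cultures. Growth is then measured. Inhibition is expressed relative to vehicle-treated controls.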
# [3] = NCI Yeast Anticancer Drug Screen. Data for the rad50EPP+ strain (AID 151);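 note: 0% = growth of vehicle-treated control cultures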; conditions: S. cerevisiae rad50 mutant strain, stronger effect = higher value
# Method in brief: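 Read-out is yeast growth inhibition relative to vehicle; cells used were the rad50EPP+ strain.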
# [4] = NCI Yeast Anticancer Drug Screen. Data for the mgt1 strain (AID 153); conditions: S. cerevisiae mgt1 mutant growth inhibition, stronger effect = higher value
# Method in brief: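 Measured: inhibition of mgt1 yeast growth by compound, normalized to vehicle-treated cultures.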
# [5] = NCI Yeast Anticancer Drug Screen. Data for the rad50 strain (AID 155);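 note: 0% = growth of vehicle-only cultures of the same strain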; conditions: S. cerevisiae rad50 strain growth inhibition, stronger effect = higher value
# Method in brief: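 Inhibition values express reduced yeast growth in compound-treated cultures relative to vehicle-treated controls.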
# [6] = NCI Yeast Anticancer Drug Screen. Data for the mec2-1 strain (AID 157); conditions: S. cerevisiae mec2-1 strain, stronger effect = higher value
# Method in brief: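 Using mec2-1 yeast: add compound, measure growth, express inhibition versus vehicle-treated cultures.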
# [7] = NCI Yeast Anticancer Drug Screen. Data for the rad14 strain (AID 159);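 note: 0% = growth of vehicle-treated control cultures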; conditions: S. cerevisiae rad14 strain growth inhibition, stronger effect = higher value
# Method in brief: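 A mutant yeast strain defective in DNA damage repair is treated with compound; inhibition of its growth is scored against untreated, vehicle-exposed cultures.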
# [8] = NCI Yeast Anticancer Drug Screen. Data for the sgs1 mgt1 strain (AID 161);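 note: 0% = growth of cultures given vehicle only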; conditions: S. cerevisiae sgs1 mgt1 strain, stronger effect = higher value
# Method in brief: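 This yeast growth screen uses a strain with defined DNA-repair lesions; compound-treated growth is compared with vehicle-treated growth.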
# [9] = NCI Yeast Anticancer Drug Screen. Data for the CLN2oe strain (AID 163);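 note: 0% = growth of vehicle-only control cultures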; conditions: S. cerevisiae CLN2oe strain, stronger effect = higher value
# Method in brief: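 Whole-cell yeast growth assay. A strain engineered for altered cell-cycle control received compound, and inhibition relative to vehicle-treated cultures was recorded.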
# [10] = NCI Yeast Anticancer Drug Screen. Data for the cln2 rad14 strain (AID 165);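 note: 0% = growth equal to vehicle treated cultures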; conditions: S. cerevisiae cln2 rad14 strain, stronger effect = higher value
# Method in brief: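 Yeast strain cln2 rad14, bearing defects in cell cycle control and DNA repair, serves as the test system; values reflect growth inhibition compared with vehicle.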
# [11] = NCI Yeast Anticancer Drug Screen. Data for the bub3 strain (AID 167); conditions: S. cerevisiae bub3 mutant strain, stronger effect = higher value
# Method in brief: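 Steps: expose the mutant yeast strain to compound; grow alongside vehicle-treated cultures; measure growth; express inhibition against the vehicle cultures.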
# [12] = NCI Yeast Anticancer Drug Screen. Data for the wt2 strain (AID 169);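 note: 0% = growth of vehicle-treated yeast cultures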; conditions: S. cerevisiae wt2 strain growth inhibition, stronger effect = higher value
# Method in brief: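 Treated yeast vs. vehicle-treated yeast: growth inhibition determined.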
# [13] = NCI Yeast Anticancer Drug Screen. Data for the mlh1 strain (AID 171);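 note: 0% = growth of vehicle-treated control cultures of the same strain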; conditions: S. cerevisiae mlh1 strain growth inhibition, stronger effect = higher value
# Method in brief: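 A yeast strain with a defined genetic lesion serves as the test organism. Cultures receive compound or vehicle, and growth is measured.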
# [14] = NCI Yeast Anticancer Drug Screen. Data for the sgs1 strain (AID 173);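 note: 0% = growth of vehicle-only control cultures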; conditions: S. cerevisiae sgs1 mutant, stronger effect = higher value
# Method in brief: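 A genetically defined yeast mutant is incubated with the test compound, and its growth is compared to that of the same strain given vehicle.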
# [15] = NCI Yeast Anticancer Drug Screen. Data for the mlh1 rad18 strain (AID 175); conditions: S. cerevisiae mlh1 rad18 strain growth inhibition, stronger effect = higher value
# Method in brief: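 Steps: expose repair-defective yeast to compound; measure growth; express inhibition against vehicle-treated controls.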
# [16] = NCI Yeast Anticancer Drug Screen. Data for the rad18 strain (AID 177); conditions: S. cerevisiae rad18 mutant growth inhibition, stronger effect = higher value
# Method in brief: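 Measured value is growth inhibition of a yeast strain bearing a DNA repair alteration, referenced to vehicle-treated cells.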
# [17] = at 5.0 µM (retest, dose inferred, filed as 0.5)
# [18] = at 50.0 µM (retest, dose inferred, filed as 5.0)
compound,measurement,setting,value
CO[C@@]1([C@@H](Cl)c2ccccc2)C(=O)N(C)/C(=C\c2ccccc2)C(=O)N1C,growth inhibition,[1]; at 1.2 µM,0%
same,growth inhibition,[1]; at 3.7 µM,1%
same,growth inhibition,[1]; at 11.0 µM,3%
same,growth inhibition,[1]; at 33.0 µM,7%
same,growth inhibition,[1]; at 100.0 µM,8%
same,growth inhibition,[2]; at 1.2 µM,0%
same,growth inhibition,[2]; at 3.7 µM,0%
same,growth inhibition,[2]; at 11.0 µM,-2%
same,growth inhibition,[2]; at 33.0 µM,-1%
same,growth inhibition,[2]; at 100.0 µM,-1%
same,growth inhibition,[3]; at 1.2 µM,-1%
same,growth inhibition,[3]; at 3.7 µM,-3%
same,growth inhibition,[3]; at 11.0 µM,-6%
same,growth inhibition,[3]; at 33.0 µM,0%
same,growth inhibition,[3]; at 100.0 µM,5%
same,growth inhibition,[4]; at 1.2 µM,-1%
same,growth inhibition,[4]; at 3.7 µM,-1%
same,growth inhibition,[4]; at 11.0 µM,-1%
same,growth inhibition,[4]; at 33.0 µM,39%
same,growth inhibition,[4]; at 100.0 µM,50%
same,growth inhibition,[5]; at 1.2 µM,2%
same,growth inhibition,[5]; at 3.7 µM,6%
same,growth inhibition,[5]; [17],-12%
same,growth inhibition,[5]; at 11.0 µM,9%
same,growth inhibition,[5]; at 33.0 µM,11%
same,growth inhibition,[5]; [18],14%
same,growth inhibition,[5]; at 50.0 µM,-7.3%
same,growth inhibition,[5]; at 100.0 µM,15%
same,growth inhibition,[6]; at 1.2 µM,-3%
same,growth inhibition,[6]; at 3.7 µM,-1%
same,growth inhibition,[6]; [17],-2%
same,growth inhibition,[6]; at 11.0 µM,0%
same,growth inhibition,[6]; at 33.0 µM,4%
same,growth inhibition,[6]; [18],4%
same,growth inhibition,[6]; at 50.0 µM,11%
same,growth inhibition,[6]; at 100.0 µM,8%
same,growth inhibition,[7]; at 1.2 µM,1%
same,growth inhibition,[7]; at 3.7 µM,3%
same,growth inhibition,[7]; at 11.0 µM,8%
same,growth inhibition,[7]; at 33.0 µM,10%
same,growth inhibition,[7]; at 100.0 µM,11%
same,growth inhibition,[8]; [17],-13%
same,growth inhibition,[8]; [18],96% (active)
same,growth inhibition,[8]; at 50.0 µM,43.6%
same,growth inhibition,[9]; at 1.2 µM,-1%
same,growth inhibition,[9]; at 3.7 µM,0%
same,growth inhibition,[9]; at 11.0 µM,-1%
same,growth inhibition,[9]; at 33.0 µM,5%
same,growth inhibition,[9]; at 100.0 µM,7%
same,growth inhibition,[10]; [17],-8%
same,growth inhibition,[10]; [18],15%
same,growth inhibition,[10]; at 50.0 µM,36.1%
same,growth inhibition,[11]; at 1.2 µM,-1%
same,growth inhibition,[11]; at 3.7 µM,-3%
same,growth inhibition,[11]; [17],-11%
same,growth inhibition,[11]; at 11.0 µM,0%
same,growth inhibition,[11]; at 33.0 µM,10%
same,growth inhibition,[11]; [18],20%
same,growth inhibition,[11]; at 50.0 µM,-6.35%
same,growth inhibition,[11]; at 100.0 µM,19%
same,growth inhibition,[12]; at 1.2 µM,2%
same,growth inhibition,[12]; at 3.7 µM,0%
same,growth inhibition,[12]; at 11.0 µM,-1%
same,growth inhibition,[12]; at 33.0 µM,48%
same,growth inhibition,[12]; at 100.0 µM,79% (active)
same,growth inhibition,[13]; at 1.2 µM,0%
same,growth inhibition,[13]; at 3.7 µM,-2%
same,growth inhibition,[13]; at 11.0 µM,-1%
same,growth inhibition,[13]; at 33.0 µM,9%
same,growth inhibition,[13]; at 100.0 µM,67%
same,growth inhibition,[14]; at 1.2 µM,-2%
same,growth inhibition,[14]; at 3.7 µM,-3%
same,growth inhibition,[14]; at 11.0 µM,-1%
same,growth inhibition,[14]; at 33.0 µM,35%
same,growth inhibition,[14]; at 100.0 µM,82% (active)
same,growth inhibition,[15]; [17],-10%
same,growth inhibition,[15]; [18],10%
same,growth inhibition,[15]; at 50.0 µM,9%
same,growth inhibition,[16]; at 1.2 µM,0%
same,growth inhibition,[16]; at 3.7 µM,0%
same,growth inhibition,[16]; at 11.0 µM,-1%
same,growth inhibition,[16]; at 33.0 µM,4%
same,growth inhibition,[16]; at 100.0 µM,9%
CC(CN(C)C)C(=O)/C=C/c1ccc(Cl)c(Cl)c1 (stereo unspecified),growth inhibition,[1]; at 1.2 µM,7%
same,growth inhibition,[1]; at 3.7 µM,15%
same,growth inhibition,[1]; at 11.0 µM,29%
same,growth inhibition,[1]; at 33.0 µM,73% (active)
same,growth inhibition,[1]; at 100.0 µM,95% (active)
same,growth inhibition,[2]; at 1.2 µM,4%
same,growth inhibition,[2]; at 3.7 µM,6%
same,growth inhibition,[2]; at 11.0 µM,9%
same,growth inhibition,[2]; at 33.0 µM,24%
same,growth inhibition,[2]; at 100.0 µM,85% (active)
same,growth inhibition,[3]; at 1.2 µM,2%
same,growth inhibition,[3]; at 3.7 µM,10%
same,growth inhibition,[3]; at 11.0 µM,27%
same,growth inhibition,[3]; at 33.0 µM,61%
same,growth inhibition,[3]; at 100.0 µM,89% (active)
same,growth inhibition,[4]; at 1.2 µM,4%
same,growth inhibition,[4]; at 3.7 µM,3%
same,growth inhibition,[4]; at 11.0 µM,13%
same,growth inhibition,[4]; at 33.0 µM,83% (active)
same,growth inhibition,[4]; at 100.0 µM,98% (active)
same,growth inhibition,[5]; at 1.2 µM,0%
same,growth inhibition,[5]; at 3.7 µM,-3%
same,growth inhibition,[5]; [17],-9%
same,growth inhibition,[5]; at 11.0 µM,20%
same,growth inhibition,[5]; at 33.0 µM,66%
same,growth inhibition,[5]; [18],3%
same,growth inhibition,[5]; at 50.0 µM,99.2% (active)
same,growth inhibition,[5]; at 100.0 µM,95% (active)
same,growth inhibition,[6]; at 1.2 µM,4%
same,growth inhibition,[6]; at 3.7 µM,5%
same,growth inhibition,[6]; [17],4%
same,growth inhibition,[6]; at 11.0 µM,14%
same,growth inhibition,[6]; at 33.0 µM,48%
same,growth inhibition,[6]; [18],-10%
same,growth inhibition,[6]; at 50.0 µM,99.4% (active)
same,growth inhibition,[6]; at 100.0 µM,97% (active)
same,growth inhibition,[7]; at 1.2 µM,6%
same,growth inhibition,[7]; at 3.7 µM,9%
same,growth inhibition,[7]; at 11.0 µM,22%
same,growth inhibition,[7]; at 33.0 µM,50%
same,growth inhibition,[7]; at 100.0 µM,96% (active)
same,growth inhibition,[8]; [17],-4%
same,growth inhibition,[8]; [18],8%
same,growth inhibition,[8]; at 50.0 µM,99.6% (active)
same,growth inhibition,[9]; at 1.2 µM,3%
same,growth inhibition,[9]; at 3.7 µM,5%
same,growth inhibition,[9]; at 11.0 µM,10%
same,growth inhibition,[9]; at 33.0 µM,29%
same,growth inhibition,[9]; at 100.0 µM,74% (active)
same,growth inhibition,[10]; [17],-3%
same,growth inhibition,[10]; [18],-7%
same,growth inhibition,[10]; at 50.0 µM,97% (active)
same,growth inhibition,[11]; at 1.2 µM,3%
same,growth inhibition,[11]; at 3.7 µM,5%
same,growth inhibition,[11]; [17],-16%
same,growth inhibition,[11]; at 11.0 µM,16%
same,growth inhibition,[11]; at 33.0 µM,69%
same,growth inhibition,[11]; [18],82% (active)
same,growth inhibition,[11]; at 50.0 µM,99.2% (active)
same,growth inhibition,[11]; at 100.0 µM,97% (active)
same,growth inhibition,[12]; at 1.2 µM,2%
same,growth inhibition,[12]; at 3.7 µM,6%
same,growth inhibition,[12]; at 11.0 µM,14%
same,growth inhibition,[12]; at 33.0 µM,70% (active)
same,growth inhibition,[12]; at 100.0 µM,98% (active)
same,growth inhibition,[13]; at 1.2 µM,4%
same,growth inhibition,[13]; at 3.7 µM,6%
same,growth inhibition,[13]; at 11.0 µM,15%
same,growth inhibition,[13]; at 33.0 µM,74% (active)
same,growth inhibition,[13]; at 100.0 µM,98% (active)
same,growth inhibition,[14]; at 1.2 µM,4%
same,growth inhibition,[14]; at 3.7 µM,9%
same,growth inhibition,[14]; at 11.0 µM,25%
same,growth inhibition,[14]; at 33.0 µM,84% (active)
same,growth inhibition,[14]; at 100.0 µM,98% (active)
same,growth inhibition,[15]; [17],-7%
same,growth inhibition,[15]; [18],-21%
same,growth inhibition,[15]; at 50.0 µM,99.2% (active)
same,growth inhibition,[16]; at 1.2 µM,5%
same,growth inhibition,[16]; at 3.7 µM,15%
same,growth inhibition,[16]; at 11.0 µM,40%
same,growth inhibition,[16]; at 33.0 µM,84% (active)
same,growth inhibition,[16]; at 100.0 µM,97% (active)
